Test results as given in the supplement of paper PMC6555819.

Tests used:
Test in all cases: PBM binding z-score (relative to random genomic background probes); higher = stronger binding; sequences stand for … in GC…GCGATTGACAGCGTAGAATGAAGG
[1] = tested on: FXR:RXRa (NR concentration 270 nM, RXRa partner concentration 90 nM)
Outline: (§1)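 Custom Agilent 4×180K protein-binding microarrays carried double-stranded probes. Their 34-nt variable regions held direct-repeat seeds, single-nucleotide variants, half-site ablations and random human genomic background sequences. Arrays were incubated 1 h with ligand-free nuclear receptor dimers in PBS pH 7.4, 2% milk, 0.02% Triton X-100, 1 mM DTT, 0.2 mg/mL BSA and 0.4 mg/ml salmon testes DNA. Antibodies against each partner (one per run) detected binding, and scanned fluorescence was regression-normalized. Binding z-scores use random background probes as reference.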

[2] = tested on: LXRa:RXRa (NR concentration 270 nM, RXRa partner concentration 90 nM)
Outline: as §1

[3] = tested on: LXRa homodimer (NR concentration 270 nM)
Outline: as §1

[4] = tested on: LXRb:RXRa (NR concentration 270 nM, RXRa partner concentration 90 nM)
Outline: as §1

[5] = tested on: LXRb homodimer (NR concentration 270 nM)
Outline: as §1

[6] = tested on: PPARa:RXRa (NR concentration 270 nM, RXRa partner concentration 90 nM)
Outline: as §1

[7] = tested on: PPARg:RXRa (NR concentration 180 nM, RXRa partner concentration 90 nM)
Outline: as §1

[8] = tested on: PPARg:RXRa 270nM:90nM, anti-RXR (NR concentration 270 nM, RXRa partner concentration 90 nM)
Outline: as §1

[9] = tested on: PPARg:RXRa 30nM:10nM, anti-RXR (NR concentration 30 nM, RXRa partner concentration 10 nM)
Outline: as §1

[10] = tested on: PPARg:RXRa 90nM:30nM, anti-RXR (NR concentration 90 nM, RXRa partner concentration 30 nM)
Outline: as §1

[11] = tested on: PPARg:RXRa DBDmut IVT, anti-RXR (DBD mutation: RXRa K156A/R161A, NR concentration 270 nM, RXRa partner concentration 90 nM)
Outline: as §1

[12] = tested on: PPARg:RXRa IVT, anti-PPARg (NR concentration 270 nM, RXRa partner concentration 90 nM)
Outline: as §1

[13] = tested on: PPARg DBDmut:RXRa IVT, anti-PPARg (DBD mutation: PPARg1 K132A/R137A, NR concentration 270 nM, RXRa partner concentration 90 nM)
Outline: as §1

[14] = tested on: PPARg DBDmut IVT, anti-PPARg (DBD mutation: PPARg1 K132A/R137A, NR concentration 270 nM)
Outline: as §1

[15] = tested on: PPARg homodimer (NR concentration 180 nM)
Outline: as §1

[16] = tested on: PXR:RXRa (NR concentration 270 nM, RXRa partner concentration 90 nM)
Outline: as §1

[17] = tested on: PXR homodimer (NR concentration 270 nM)
Outline: as §1

[18] = tested on: RARa:RXR (NR concentration 270 nM, RXRa partner concentration 90 nM)
Outline: as §1

[19] = tested on: RARa homodimer (NR concentration 270 nM)
Outline: as §1

[20] = tested on: RARb:RXRa (NR concentration 270 nM, RXRa partner concentration 90 nM)
Outline: as §1

Sequence	PBM binding z-score [1]	PBM binding z-score [2]	PBM binding z-score [3]	PBM binding z-score [4]	PBM binding z-score [5]	PBM binding z-score [6]	PBM binding z-score [7]	PBM binding z-score [8]	PBM binding z-score [9]	PBM binding z-score [10]	PBM binding z-score [11]	PBM binding z-score [12]	PBM binding z-score [13]	PBM binding z-score [14]	PBM binding z-score [15]	PBM binding z-score [16]	PBM binding z-score [17]	PBM binding z-score [18]	PBM binding z-score [19]	PBM binding z-score [20]
CCAGACATGTGAGAAGGTAACTCAGCCTCGATTA	-0.141	0.0863	0.298	-0.057	0.106	-0.106	0.462	-0.748	-0.305	-0.419	0.325	-0.238	0.124	0.154	0.72	-0.0196	0.307	0.384	1.03	-0.14
AGAATGAGGTTATTAAGATGAGGGAATTGCGGTC	1.61	1.5	0.433	1.3	0.12	2.54	1.22	1.46	0.735	1.12	2.83	1.97	1.19	0.341	1.28	1.03	0.85	1.22	1.23	1.41
GCTTGTAGTTCAAGGTTAAGAAAGACTAAGCTAA	1.52	2.43	0.162	1.53	-0.369	2.55	0.724	2.09	0.473	1.18	-0.00904	0.825	0.1	0.576	0.358	1.71	0.883	1.74	0.195	2.61
TAGCCTAGATCATGGGCCAGTATACCACGCGAAC	-0.688	-0.764	-0.759	-0.614	-0.395	-0.574	0.555	-0.555	-0.628	-0.462	0.188	0.69	-0.074	-0.614	-1.13	-0.835	-0.709	-0.943	-0.47	-0.479
ACTAGCAGGCCAAGGGTCACTCATGATTAGTCCG	2.27	2.25	0.295	2.52	-0.498	4.38	7.52	7.48	6.27	7.65	1.25	3.63	0.294	-0.197	2.62	3	-0.0152	4.04	0.642	3.41
CCAGACAGGGGAGAAGGTAACTCAGCCTCGATTA	-0.354	-0.331	-0.147	-0.0664	-0.72	-0.0873	0.239	0.0493	-0.552	0.0211	0.0282	-0.359	-0.398	-1.2	0.413	-0.427	-0.0553	-0.353	0.21	-0.286
TCTAGTTGGTCAAAGATCACACACTCGAAATGCG	1.08	0.894	0.461	1.25	0.389	3.18	5.95	6.52	5.72	6.88	2.51	2.84	1.33	1.22	1.93	1.07	0.547	1.77	0.928	1.3
CCTGCTAGGTCATGGTCACCTAATCTACAGTATG	3.67	2.86	0.345	2.19	-0.376	3.56	3.28	3.54	1.07	2.72	5	5.09	0.83	0.207	1.89	1.82	-0.294	2.75	-0.115	3.98
CCGAATGGGGCAGAAAGGTTACCATACCATCCGG	0.445	0.679	0.189	0.904	-0.832	2.53	2.67	4.16	2.22	3.95	0.269	1	-1.13	-0.938	0.818	1.11	0.134	1.8	-0.0696	1.89
CCTACTGGGCCATCAGTTCATTGATATCAACGTT	0.0577	-0.0476	0.218	0.257	-0.567	1.11	1.34	2.19	0.638	1.48	4.11	3.98	0.61	0.651	0.245	1.18	2.78	0.106	0.0148	0.462
ACTTACGGGTCAACGAGGTGATAGCACGCGTATA	6.81	4.17	0.0422	3.7	0.296	5.53	5.36	5	2.26	4.11	3.7	4.4	2.02	1.22	2.44	3.94	0.307	5.09	1.19	4.04
ATATGTATGTTAGCTGGGGTCATTCAGACTAGGC	3.96	4.22	1.92	4.33	1.31	4.48	2.06	2.85	1.26	2.08	2.2	2.3	1.51	1.76	1.82	5.63	2.99	5.55	0.578	2.6
CCTAGCAGGCCGATCTGGGTCACTCAAGGCTTGA	0.827	0.587	-0.575	0.613	-0.973	2.6	1.46	1.5	-0.37	0.546	2.8	4.02	-0.802	-1.18	0.337	0.634	-0.34	1.27	-0.893	1.06
TCTTGTAGATCAACGGGAGGTTAAGAAAGATCGA	0.553	1.31	0.00977	1.17	0.12	1.49	-0.121	1.58	2.52	2.01	2.28	0.974	0.226	-0.0514	0.14	0.94	0.02	1.14	0.281	0.648
